The results in this text go back to PubChem BioAssay (NCI).

Molecules are shown by their SMILES. Several values for one entry are separate records, joined by “and”; a condition that tells them apart may be missing. Equal entries are not always repeated. Compounds without any hit were thinned out: in the full panel of roughly 79,000, 15% have a hit. More than one record can exist for a structure, and the calls need not agree. Activity calls are given as the source filed them. Rule as the data show it: active = growth inhibition above about 70%; inactive = the rest.

A short description of one test: NCI Yeast Anticancer Drug Screen. Data for the cln2 rad14 strain (AID 165).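 Also: 0% = growth equal to vehicle treated cultures.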 To be noted: S. cerevisiae cln2 rad14 strain, at 50.0 µM, stronger effect = higher value. The procedure, abridged:
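Growth of compound-exposed yeast (cln2 rad14 genotype) measured and expressed as inhibition relative to vehicle.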
For the molecule `CNC(=O)OCc1c(COC(=O)NC)c(C)n(-c2ccc(Cl)c(Cl)c2)c1C`, the growth inhibition is 84.5% (active).
For the molecule `COc1ccc2nc(N/N=C/c3sccc3C)cc(C)c2c1`, the growth inhibition was 81% (active).
Turning to `CCCCCCCCCCCC[N+](C)(C)Cc1ccccc1` (tested in a mixture with another compound), the growth inhibition was 98.5% (active) and 97.3% (active) and 96% (active).
The same measure, in the same setting: the same measure for `CC(C)c1ccc(O)c(=O)cc1`: 91.3% (active) and 90.5% (active) and 91.5% (active).
Regarding `S=c1[nH]nc(Cc2ccccc2)c(=S)[nH]1`, the growth inhibition was 39.4% (inactive).
The same measure, in the same setting: the same measure for `COc1ccc2nc3cccc([N+](=O)[O-])c3c(NCCCO)c2c1`: 89.4% (active); for `CCN(CC)CCSc1c2ccccc2nc2cc(NCC(=O)Nc3ccccc3-c3ccccc3NC(=O)CNc3ccc4c(SCCN(CC)CC)c5ccccc5nc4c3)ccc12`: 41% (inactive).
With `Cc1ccc(N(C=O)c2c([N+](=O)[O-])cc([N+](=O)[O-])c3c2=[N+]([O-])CN=3)cc1`, the growth inhibition was 31.6% (inactive).
Same read-out and setting: for `Nc1ccccc1SSc1ccccc1N` the value was 99.2% (active) and 98.8% (active); for `COc1ccc(C(=O)OCCc2ccccc2)cc1`, -10.5% (inactive); for `COc1ccc(C(=O)NCCN(C)C)c2nc3ccccc3cc12`, 10.7% (inactive).
Same read-out and setting: the same measure for `O=c1[nH]c(=O)n(CCCO)cc1F`: -8.55% (inactive); for `CCCCCCCCCCCC[N+](C)(C)C`: 71.8% (active) and -21.6% (inactive) and 66.2% (inactive).
Turning to `COc1ccc(/C(=N/O)c2ccccc2C2=Nc3ccccc3C(NCc3ccccc3)O2)cc1C` (configuration not stated), the growth inhibition was 83% (active).
The same measure, in the same setting: the same measure for `CCCC(=O)OC(OC(=O)CCC)c1ccc([N+](=O)[O-])o1`: 12.1% (inactive); for `O=C(/C(=C/c1ccccc1)CBr)c1ccccc1`: 41.5% (inactive) and 67.5% (inactive); for `O=C(Cc1ccccc1F)NC1=C(Cl)C(=O)c2ccccc2C1=O`: 24.3% (inactive).
On the same count and under the same terms, the same measure for `Cc1cccc(N2CCN(C(=O)/C(=C/c3ccccc3)NC(=O)c3ccccc3)CC2)c1`: -12.5% (inactive); for `c1cc(Nc2ccc3c(c2)OCO3)c2cc(C3CCCCC3)ccc2n1`: 98.7% (active); for `Cc1ccc2nc(N/N=C/c3ccc(C)s3)cc(C)c2c1`: 90.8% (active).
Still for that read-out and setting: the same measure for `COc1cc(NCCCCCNC(C)C)c2ncccc2c1Cl`: 26.8% (inactive); for `COc1ccc2cc(CN3CCC(C4CCN(Cc5ccc6cc(OC)ccc6c5)CC4)CC3)ccc2c1`: 64.3% (inactive); for `CC(=O)O/N=C/c1c2ccccc2cc2ccccc12`: -47.8% (inactive).
As for `CC[C@@]1(OC(=O)CN(C)C)C(=O)OCc2c1cc1n(c2=O)Cc2cc3ccccc3nc2-1`, the growth inhibition was 79.8% (active).
As to `CC1(C)CC(=O)C(C(CC(c2ccccc2)c2cc3c(cc2O)OCO3)C2=C(O)CC(C)(C)CC2=O)=C(O)C1` (configuration not stated), the growth inhibition was 95% (active).
Same read-out and setting: the same measure for `CCCCCCC(CCl)c1sc(-c2csc(CCNC(=O)OC(C)(C)C)n2)nc1C(=O)OC` (configuration not stated): -42.5% (inactive); for `Cc1ccc2c(/C=C/c3ccc(N(C)C)cc3)ccnc2c1C`: 29.9% (inactive).
In the case of `Cc1cc(SC#N)ccc1O`, the growth inhibition was 32.8% (inactive) and 83.2% (active) and 70% (inactive).
Same read-out and setting: for `O=C1C(Br)=CC(Br)(Br)C=C1Br` the value was 92.5% (active).

A short description of another test: NCI Yeast Anticancer Drug Screen. Data for the bub3 strain (AID 167). To be noted: S. cerevisiae bub3 mutant strain, at 1.2 µM, stronger effect = higher value. The procedure, abridged:
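Yeast carrying a defined mutation is treated with each compound, and growth is compared with that of vehicle-exposed cells to give inhibition.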
`CNC(=O)OCc1c(COC(=O)NC)c(C)n(-c2ccc(Cl)c(Cl)c2)c1C`: the growth inhibition was -31% (inactive).
In the case of `COc1ccc2nc(N/N=C/c3sccc3C)cc(C)c2c1`, the growth inhibition is 12% (inactive).
As to `O=C(O)/C=C\C(=O)NNc1ccc(Br)cc1`, the growth inhibition was 10% (inactive).
As to `S=c1[nH]nc(Cc2ccccc2)c(=S)[nH]1`, the growth inhibition was 16% (inactive).
In the case of `COc1ccc2nc3cccc([N+](=O)[O-])c3c(NCCCO)c2c1`, the growth inhibition was -9% (inactive).
Still for that read-out and setting: the same measure for `CCN(CC)CCSc1c2ccccc2nc2cc(NCC(=O)Nc3ccccc3-c3ccccc3NC(=O)CNc3ccc4c(SCCN(CC)CC)c5ccccc5nc4c3)ccc12`: 36% (inactive).
As to `Cc1ccc(N(C=O)c2c([N+](=O)[O-])cc([N+](=O)[O-])c3c2=[N+]([O-])CN=3)cc1`, the growth inhibition was -1% (inactive).
Same read-out and setting: the same measure for `COc1ccc(C(=O)OCCc2ccccc2)cc1`: 2% (inactive); for `COc1ccc(C(=O)NCCN(C)C)c2nc3ccccc3cc12`: 12% (inactive).
Still for that read-out and setting: the same measure for `NCC(O)CSCc1ccc(Cl)cc1` (configuration not stated): -2% (inactive); for `CN(C)/N=N/c1nc[nH]c1C(N)=O`: 2% (inactive); for `O=c1[nH]c(=O)n(CCCO)cc1F`: -14% (inactive).
On the same count and under the same terms, for `COc1ccc(/C(=N/O)c2ccccc2C2=Nc3ccccc3C(NCc3ccccc3)O2)cc1C` (configuration not stated) the value was -1% (inactive); for `CCCC(=O)OC(OC(=O)CCC)c1ccc([N+](=O)[O-])o1`, -4% (inactive); for `O=C(/C(=C/c1ccccc1)CBr)c1ccccc1`, -3% (inactive).
In the case of `O=C(Cc1ccccc1F)NC1=C(Cl)C(=O)c2ccccc2C1=O`, the growth inhibition is 14% (inactive).
For the molecule `Cc1cccc(N2CCN(C(=O)/C(=C/c3ccccc3)NC(=O)c3ccccc3)CC2)c1`, the growth inhibition was -3% (inactive).
Same read-out and setting: the same measure for `c1cc(Nc2ccc3c(c2)OCO3)c2cc(C3CCCCC3)ccc2n1`: -1% (inactive); for `Cc1ccc2nc(N/N=C/c3ccc(C)s3)cc(C)c2c1`: -6% (inactive); for `COc1cc(NCCCCCNC(C)C)c2ncccc2c1Cl`: -2% (inactive).
Still for that read-out and setting: the same measure for `COc1ccc2cc(CN3CCC(C4CCN(Cc5ccc6cc(OC)ccc6c5)CC4)CC3)ccc2c1`: -32% (inactive).
The same measure, in the same setting: for `CC(=O)O/N=C/c1c2ccccc2cc2ccccc12` the value was 9% (inactive); for `CC[C@@]1(OC(=O)CN(C)C)C(=O)OCc2c1cc1n(c2=O)Cc2cc3ccccc3nc2-1`, -7% (inactive); for `CC1(C)CC(=O)C(C(CC(c2ccccc2)c2cc3c(cc2O)OCO3)C2=C(O)CC(C)(C)CC2=O)=C(O)C1` (configuration not stated), -3% (inactive).
With `CCCCCCC(CCl)c1sc(-c2csc(CCNC(=O)OC(C)(C)C)n2)nc1C(=O)OC` (configuration not stated), the growth inhibition is -1% (inactive).
Same read-out and setting: for `CCOC(=O)C1=C(C)NC(C)=C(C(=O)OCC)C1c1cccc([N+](=O)[O-])c1` the value was -21% (inactive); for `Cc1ccc2c(/C=C/c3ccc(N(C)C)cc3)ccnc2c1C`, -8% (inactive); for `O=C1C(Br)=CC(Br)(Br)C=C1Br`, -8% (inactive).
